PubChem BioAssay (NCATS)
Records with an inconclusive call do not appear. The source made the active and inactive calls. Calls come from the whole dose curve; as a rule, active = well fitted inhibition curve with a large enough effect; inconclusive = small, poorly fitted or top-dose-only effect; inactive = no such curve, though single readings can be large or run the other way.

These compounds were tested against Protein phosphatase 1D (Homo sapiens) (UniProt O15297) (assay: RapidFire Mass Spectrometry qHTS Assay for Modulators of WT P53-Induced Phosphatase 1 (WIP1) (AID 1347424;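 note: amount of dephosphorylated VEPPL-S-QETFS peptide product formed by WIP1; plate controls were DMSO wells for no effect and GSK830371 inhibitor control at 10 µM for full effect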)). Settings: WIP1 dephosphorylation of phosphopeptide, RapidFire MS; series mostly up to 63 µM; activity change, negative = inhibition: at the top concentration.
Method in brief: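 10 nM WIP1 preincubated with compounds 1 hr at room temperature in pH 7.5 Tris buffer with 30 mM MgCl2, 1 mM TCEP; 2 uM VEPPL-pS-QETFS phosphopeptide for 5 min, formic acid quench; dephosphorylated product quantified by RapidFire MS against labelled standard.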

Protein phosphatase 1D (Homo sapiens), sequence (O15297 whole entry, looked up): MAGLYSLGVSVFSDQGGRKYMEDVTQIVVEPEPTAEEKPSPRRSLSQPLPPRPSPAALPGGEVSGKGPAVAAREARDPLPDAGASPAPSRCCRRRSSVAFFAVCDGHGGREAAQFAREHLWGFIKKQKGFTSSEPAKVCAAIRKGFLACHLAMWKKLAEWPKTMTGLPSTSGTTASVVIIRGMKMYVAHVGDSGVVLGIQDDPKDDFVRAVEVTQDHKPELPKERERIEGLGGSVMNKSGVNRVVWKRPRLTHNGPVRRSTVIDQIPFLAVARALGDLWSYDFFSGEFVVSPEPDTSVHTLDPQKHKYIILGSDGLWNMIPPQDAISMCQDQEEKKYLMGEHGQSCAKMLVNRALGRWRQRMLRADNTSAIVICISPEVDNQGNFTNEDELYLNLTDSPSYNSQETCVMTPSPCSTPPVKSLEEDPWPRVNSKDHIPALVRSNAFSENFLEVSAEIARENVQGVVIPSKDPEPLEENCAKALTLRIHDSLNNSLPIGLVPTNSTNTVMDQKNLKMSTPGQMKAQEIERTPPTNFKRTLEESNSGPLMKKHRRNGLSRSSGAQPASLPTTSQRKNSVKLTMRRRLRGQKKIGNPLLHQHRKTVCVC

| SMILES | activity change, negative = inhibition |
| --- | --- |
| FC1(F)C(F)(F)C(F)(F)C2(F)C(F)(F)C(F)(F)C(F)(F)C(F)(F)C2(F)C1(F)F (stereo unspecified) | 6.06% (inactive) |
| COc1cc(N)c(Cl)cc1C(=O)NC1CCN(Cc2ccccc2)CC1 | -5.35% (inactive) |
| C[N+]1(C)CCC(=C(c2ccccc2)c2ccccc2)CC1 | 30.4% (inactive) |
| OCc1ccccn1 | -0.267% (inactive) |
| CN1CCN(c2cc3c(cc2F)c(=O)c(C(=O)O)cn3-c2ccc(F)cc2)CC1 | -4.09% (inactive) |
| O=C(Nc1cccc(C2=NCCN2)c1)Nc1cccc(C2=NCCN2)c1 | -0.379% [at 26.6 µM] (inactive) |
| NC(=S)N/N=C/c1cccnc1 | 0.957% (inactive) |
| CO[C@]12C[C@@H](COC(=O)c3cncc(Br)c3)CN(C)[C@@H]1Cc1cn(C)c3cccc2c13 | 24.1% (inactive) |
| COc1cc(C)nc(-n2nc(C)cc2OC)n1 | -4.75% (inactive) |
| N#CCC(=O)NN | 2.3% (inactive) |
| CCCN(CCC)S(=O)(=O)c1ccc(C(=O)O)cc1 | -3.37% (inactive) |
| CCOc1cc(OCC)c(C(=O)CCC(=O)O)cc1OCC | 3.29% (inactive) |
| O=[N+]([O-])c1ccc(/C=N\O)o1 | 0.349% (inactive) |
| O=C(CCN1CCN2CCCC2C1)N1c2ccccc2Sc2ccc(Cl)cc21 (stereo unspecified) | 13.3% [at 26.6 µM] (inactive) |
| CC(C(=O)O)c1cccc(Oc2ccccc2)c1 (stereo unspecified) | -17.8% (inactive) |
| CCCCCCCCCCCCCC(=O)OC(C)C | 25.6% (inactive) |
| COc1ccc(-c2cc(C(F)F)nn2-c2ccc(S(N)(=O)=O)cc2)cc1F | -1.99% (inactive) |
| NS(=O)(=O)c1cc(C(=O)O)cc(N2CCCC2)c1Oc1ccccc1 | -11% (inactive) |

| SMILES | activity change, negative = inhibition |
| --- | --- |
| O=C(O)c1ccc(S(=O)(=O)N(Cl)Cl)cc1 | 5.01% (inactive) |
| CC(C)n1c(/C=C/[C@@H](O)C[C@@H](O)CC(=O)O)c(-c2ccc(F)cc2)c2ccccc21 | -18.7% (inactive) |
| Cc1cccc(C)c1NC(=O)CN1CCCC1 | 1.61% (inactive) |
| CCCCCCCC/C=C\CCCCCCCCN | 29.4% (inactive) |
| CCCCN1C[C@H](O)[C@@H](O)[C@H](O)[C@H]1CO | -4.93% (inactive) |
| COP(=O)(OC)OC(c1ccc(Cl)cc1)P(=O)(OC)OC (stereo unspecified) | -6.34% (inactive) |
| CCN(CC)CCOC(=O)C(Cc1cccc2ccccc12)CC1CCCO1 (stereo unspecified) | 17.9% (inactive) |
| O=C(O)P(=O)(O)O | 4.34% (inactive) |
| CC(=C(CCOC(=O)C(C)C)SSC(CCOC(=O)C(C)C)=C(C)N(C=O)Cc1cnc(C)nc1N)N(C=O)Cc1cnc(C)nc1N | 12.2% (inactive) |
| CN1CCc2cccc3c2[C@H]1Cc1ccc(O)c(O)c1-3 | 3.48% (inactive) |
| NCc1ccccc1Sc1ccccc1CO | 13% (inactive) |
| C[C@H]1[C@H]2CC[C@H]3[C@@H]4CC=C5C[C@@H](N(C)C)CC[C@]5(C)[C@H]4CC[C@]23CN1C | -7.8% (inactive) |
| CCN1CCCC(OC(=O)C(c2ccccc2)c2ccccc2)C1 (stereo unspecified) | -8.81% (inactive) |
| CCCc1ncc(C[n+]2ccccc2C)c(N)n1 | -0.643% (inactive) |
| CN(C)CCC[C@@]1(c2ccc(F)cc2)OCc2cc(C#N)ccc21 | -9.68% (inactive) |
| COc1cc(C(=O)NCc2ccc(OCCN(C)C)cc2)cc(OC)c1OC | 3.59% (inactive) |
| CCOc1ccccc1OCCN[C@H](C)Cc1ccc(OC)c(S(N)(=O)=O)c1 | 6.96% (inactive) |
| Nc1ccc(C(=O)NCC(=O)O)cc1 | -14.4% (inactive) |
